# Assay results: the OligoGym collection
# Target: MAGED2
# Test: pooled miR-30 sensor sort-seq; sequence = guide strand
# Settings: shRNA
# Also: reference of the scale not given here.
row,Sequence,sensor-assay potency score (higher = more potent)
1,TTCTTTTGTACCTTGCAGGCAA,0.18
2,TTTTGAGACCTTCACATCCTCT,-1.1
3,TTGTATTGACCTTTGTATCAGC,-0.669
4,TCGAGCTCTAATCTCGGCCCTA,-0.609
5,TTGGGTGAGTCCTTAGTCGTTC,-0.156
6,TTTCTTGGCTTTGACCTTGGGC,0.00108
7,TTTGATGATGTCCTTCAGCATG,-1.48
8,TTTAGCTTCTGCTCCCGCCTGG,-0.0182
9,AACAGAGTCTGCATCATCGAGC,-0.281
10,TTCTTTGATGATGTCCTTCAGC,-0.636
11,TTGATGGGAATCTTCGTCTGGT,-0.0413

# Target: MAGOHB
# Test: as above
# Settings: shRNA
row,Sequence,sensor-assay potency score (higher = more potent)
1,TTCTTCCATTACACTCTTGTGC,-0.965
2,TACAATTTCAAGCTCCTGTCGG,0.0556
3,AATTACAATTTCAAGCTCCTGT,0.142
4,TTACATCAATAAGAGAACCTAT,-0.7
5,TTCCATTACACTCTTGTGCACA,-0.478
6,TCTTCTTTTGTAATTTCACTGT,-0.146
7,AAACTAAACATTTCAAGTCTTG,-0.697
8,ATATCTAAGCTTTCCGTCCGGC,-0.264
9,TTTTCTGATCATCACATCATTT,-1.33
